From ChEMBL document CHEMBL3988442, “University of Dundee, Small-Polar-MMV Screening Library” (2021)

Tests used:
[1] = target: T1, Aspartate--tRNA(Asp/Asn) ligase (Mycobacterium tuberculosis (strain ATCC 25618 / H37Rv)) (UniProt P9WFW3); assay: Assay for Asp RNA synthetase-1 from Mycobacterium tuberculosis; assay type: functional; design: scale not given: direction of the effect not stated beside the values; conditions: 30 µM; note: in the data most compounds retested in dose-response had high values
T1 sequence (whole entry): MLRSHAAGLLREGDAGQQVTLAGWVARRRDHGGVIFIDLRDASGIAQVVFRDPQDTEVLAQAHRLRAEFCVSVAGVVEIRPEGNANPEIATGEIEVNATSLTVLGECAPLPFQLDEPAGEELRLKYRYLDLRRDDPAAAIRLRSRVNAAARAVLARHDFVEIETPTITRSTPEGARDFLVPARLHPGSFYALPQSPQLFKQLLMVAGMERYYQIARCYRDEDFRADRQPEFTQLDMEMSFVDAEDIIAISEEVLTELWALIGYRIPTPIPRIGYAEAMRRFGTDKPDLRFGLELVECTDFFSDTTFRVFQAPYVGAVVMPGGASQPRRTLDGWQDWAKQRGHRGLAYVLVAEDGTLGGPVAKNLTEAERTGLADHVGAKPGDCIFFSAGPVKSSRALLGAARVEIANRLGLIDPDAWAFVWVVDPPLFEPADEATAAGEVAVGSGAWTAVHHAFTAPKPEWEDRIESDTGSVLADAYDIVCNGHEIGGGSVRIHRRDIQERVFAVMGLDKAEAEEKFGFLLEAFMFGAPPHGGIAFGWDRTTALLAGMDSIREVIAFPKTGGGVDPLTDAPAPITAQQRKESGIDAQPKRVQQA

[2] = target: Shiga toxin 2 (Escherichia coli O157:H7) (UniProt P09385+P09386); assay: E. coli 0.157:H7 Shiga Toxin SOP - stx2 screening assay; assay type: functional; design: scale not given: direction of the effect not stated beside the values; conditions: 30 µM

SMILES | Percent Effect [1] [%] | Percent Effect [2] [%]
Cc1nc2n(n1)CC(Nc1cc(C(F)(F)F)nc3ncnn13)CC2 (configuration not stated) | -5.49 | -1.67
COc1cccc(COCC(=O)N2CCCC(n3ccnc3)C2)c1 (configuration not stated) | -3.41 | 23.8
Cc1noc(NC(=O)c2ccc(Br)cc2)n1 | -2.92 | 54.5
COc1ccccc1OCc1cc(C(=O)N2CC(O)C2)n[nH]1 | 2.09 | 1.76
CNC(=O)COc1ccccc1CNC1CCc2ncnn2C1 (configuration not stated) | -0.833 | -29.9
Cn1ccnc1CN1CCN(Cc2cc(C#N)ccc2F)CC1 | -5.71 | 17.6
O=c1ccc2c(n1CCN1CCCC1)CCN(Cc1ccoc1)CC2 | -2.69 | -1.66
Cc1cccc(N2CCN(C(=O)Nc3cnn(CC(N)=O)c3)CC2)c1 | -2.01 | -45.6
O=C(NCc1ccccn1)[C@H]1COC[C@H]2CN(Cc3ccoc3)C[C@H]21 | -0.779 | -0.902
CN(C)S(=O)(=O)N1C[C@@H]2CC[C@H](C1)N(Cc1ccc3nsnc3c1)C2 | -2.42 | -1.59
CCc1c(C(=O)NCC(=O)OCC2CC2)cnn1-c1ccc(C)cc1 | -5.03 | -6.36
CCC(CC)c1cc(C(=O)N2CCCC(n3cncn3)C2)on1 (configuration not stated) | -5.51 | -2.33
CCc1cc(NCc2ccccc2CN2CCCC2)n2ncnc2n1 | 7.58 | -25.4
CCN1C(=O)CCC12CCCN(Cc1nccs1)CC2 (configuration not stated) | 2.52 | 1.68
CCn1ccnc1CNCC1CCCN1c1cccnn1 (configuration not stated) | -8.36 | 6.68
c1ccc(N2CCOC3(CCCN(c4nncs4)C3)C2)nc1 (configuration not stated) | 6.43 | 1.67
CCN1C[C@@H]2[C@@H](OC)CCN(S(=O)(=O)c3ccccc3F)[C@@H]2C1 | -3.02 | 0.716
CNC(=O)CSc1cnn(CC(=O)Nc2cccc(Cl)c2C)c(=O)c1Cl | -5.35 | -8.91
Cc1nc(C2CCCN(C(=O)c3sccc3C3CC3)C2)no1 (configuration not stated) | -0.613 | 0.602
CN(CCn1cccn1)S(=O)(=O)N1CCCC1c1ccco1 (configuration not stated) | 4.31 | 20.4
CNC1CCCN(Cc2noc(C3CC3)n2)C1 (configuration not stated) | -0.881 | -5.27
O=C(c1ccco1)N1C[C@H]2CCCN(CC3CCOCC3)[C@H]2C1 | 11.5 | 2.22
COc1cccc(CN2CCCCCC2c2cccs2)c1O (configuration not stated) | 0.335 | -75.8
Cn1cccc1CN1CCC2(CCCN(C(=O)c3cnccn3)C2)C1 (configuration not stated) | 11.1 | -9.19
CS(=O)(=O)NC[C@@H]1OC[C@H]2CN(C(=O)c3ccc[nH]3)CC[C@H]21 | 3.32 | 0.898
Cc1cnn(CC2CCCCN2C(=O)Cc2csc(C)n2)c1 (configuration not stated) | -2.23 | 1.16

SMILES | Percent Effect [1] [%] | Percent Effect [2] [%]
Cc1csc(N2CCN(C(=O)Cc3ccsc3)CC2)n1 | 6.55 | -7.04
O=C(Cc1cccc(F)c1)NCCNCc1cccc(O)c1 | 4.95 | -12.7
CC(C)c1nc2n(n1)CC(NCc1ccncc1)CC2 (configuration not stated) | -2.1 | -1.1
Cc1nc(N2CCCCC2)ncc1C(=O)N1CC(C)(C)[C@@](C)(O)C1 | 4.7 | 3.19
O=C(CCN1CCOC(Cn2cccn2)C1)NC1CCCC1 (configuration not stated) | -1.67 | -51.9
CCCn1ccc(C(=O)N2CCC(C)CC2)n1 | 3.36 | -27.6
Cc1cc(C)n(-c2ccc(CNCc3ccc(OC(C)C)cc3)cn2)n1 | -4.39 | 29.5
O=C(CCc1cc2n(n1)CCCN(Cc1ccccc1F)C2)NC1CC1 | -1.95 | -4.17
CCCc1nc(C)cc(N2CCC3(CCC(=O)N(CCOC)C3)CC2)n1 | -4.22 | -2.13
N#Cc1ccccc1N1CCCN(C(=O)CCn2cccn2)CC1 | -10.7 | 3.42
Cc1cc(F)cc(S(=O)(=O)NCCCN2CCC(O)CC2)c1 | 4.04 | -67.2
COCCOCC(=O)Nc1ccc(C)cc1F | -1.8 | 2.25
Cc1nc(C)c(C(=O)N2CCCC2c2nnc3n2CCCCC3)s1 (configuration not stated) | -7.53 | -17.2
Cc1cccnc1NC(=O)NCc1ccc(N2CCNC(=O)C2)cc1 | 5.31 | -63.3
O=C(Cn1cccnc1=O)NC(Cc1ccsc1)c1ccccn1 (configuration not stated) | -3.14 | -4.55
Cc1cnn(CCNCc2ccc(C#N)cc2F)c1 | -3.18 | 6.24
Cc1nccn1C1CCCN(C(=O)c2ccc(N(C)C)nc2)C1 (configuration not stated) | -1.91 | 26
O=C(c1cc2c(s1)CCC2)N1CCCCC1Cn1cccn1 (configuration not stated) | 1.25 | 11.1
COc1ccc(CN2C[C@@H](OCc3ccccn3)[C@H]3COC[C@H]32)cc1 | 3.47 | 12.7
c1ccc(Cn2cc(CNCC3CCCN3c3cccnn3)cn2)cc1 (configuration not stated) | 8.82 | 22.8
Cc1n[nH]c(C)c1NC(=O)CN1CCCC(CNC(=O)C(C)(C)C)C1 (configuration not stated) | -4.35 | 19.6
CN(C)C(=O)CN1CCCCC1c1nc(N)ncc1-c1ccccc1 (configuration not stated) | -1.04 | 1.46
Cc1cnn(C2CCCN(C(=O)CCCOc3cccc(F)c3)C2)c1 (configuration not stated) | -4.03 | 11.8
CC(C)N1CCn2c(nc3cc(C(N)=O)ccc32)C1 | 0.319 | -34
Cc1cccn2cc(CC(=O)N3CCCC(n4cncn4)C3)nc12 (configuration not stated) | 1.06 | -13.1
